D2 PAM-1 = D2 dopamine receptor (human) potentiation | HEK293 T-REx D2, calcium flux, EC20 dopamine potentiation | potentiation, % at 10 µM | actives 0.34% (n = 340,000) | AID 485347;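 active = potentiation over 3 SD above the plate norm, cut at about 30% in these data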; note: 0% is about no effect
Target sequence (P14416 whole entry, looked up): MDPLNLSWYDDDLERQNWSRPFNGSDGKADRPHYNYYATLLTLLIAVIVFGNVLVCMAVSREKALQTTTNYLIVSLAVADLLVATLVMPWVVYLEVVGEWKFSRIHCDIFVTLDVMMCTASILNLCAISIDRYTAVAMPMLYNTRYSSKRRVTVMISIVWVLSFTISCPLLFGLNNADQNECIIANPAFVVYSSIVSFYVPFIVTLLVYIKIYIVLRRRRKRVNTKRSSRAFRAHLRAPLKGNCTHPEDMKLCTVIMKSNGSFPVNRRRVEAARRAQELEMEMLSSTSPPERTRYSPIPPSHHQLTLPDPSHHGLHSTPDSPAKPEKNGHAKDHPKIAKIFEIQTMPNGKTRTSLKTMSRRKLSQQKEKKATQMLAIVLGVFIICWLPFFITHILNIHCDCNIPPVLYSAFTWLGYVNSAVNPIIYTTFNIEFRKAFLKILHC
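Potentiation of an EC20 dopamine calcium response is measured in a force-coupled, tetracycline-inducible Hek293 Trex D2 line. Compound-only kinetic reads over 180 s flag agonists before dopamine addition.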
D2 PAM-2 = human D2 receptor positive allosteric modulation; potentiation, % (concentration not given with the values); AID 624464; actives 0.23% (n = 360,000); DiscoveRx D2 beta-arrestin cells, luminescence, 90 min; 100% = 57 uM dopamine signal; in the data active = potentiation above about 50%; inconclusive = mostly about 30% to 49%
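PathHunter beta-arrestin assay in DiscoveRx D2 cells. Compounds were added with an EC20 of dopamine (50 nM final) for 90 min at 37 deg C. Luminescence was read 1 h after detection reagent, with 57 uM dopamine as the EC100 control.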
D2 antag = D2 dopamine receptor (human) antagonism. actives 2% (n = 340,000). inhibition, % at 10 µM. P14416. HEK293 TREx D2 cells, calcium flux, dopamine EC80; in the data active = inhibition above about 30%; inactive = below that, where a call was filed; note: 0% is about no effect
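In this primary screen, negative modulation is detected by tracking calcium flux after an EC80 dopamine challenge in inducible HEK293 T-REx D2 cells preexposed to test compound for 180 s.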
D2 ag-1 = activates the human D2 dopamine receptor | HEK293 T-REx D2 cells, calcium flux agonist mode | activation, % at 2 µM | actives 0.53% (n = 340,000);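 active = activation over 3 SD above normal in the single-dose calcium agonist read, cut at about 30% in these data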; note: 0% is about no effect
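Agonism scored from kinetic calcium signal (1 read/sec, 180 s) following compound pin transfer, after a 10 s baseline. Cells: HEK293 Trex line expressing inducible D2 receptor coupled to calcium, dye-loaded after overnight culture at 30 C.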
D2 ag-2 = activates the human D2 dopamine receptor; DiscoveRx PathHunter D2 beta-arrestin, luminescence, 90 min; 100% = 57 uM dopamine signal; AID 624465; actives 0.084% (n = 360,000); activation, % (concentration not given with the values); in the data active = activation above about 40%; inconclusive = between about 15% and that limit
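Agonist mode: compounds alone added to overnight-plated D2 PathHunter cells for 90 min at 37 C, with 57 uM final dopamine (EC100) defining full response. Beta-arrestin recruitment detected by chemiluminescent reagent, read after 1 h at ambient temperature.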
Active calls of the source: *; ? = inconclusive; . = no result shown. A selection: hits, their analogues and other compounds. The true share with any hit is near 2.4%.

SMILES	D2 PAM-1	D2 PAM-2	D2 antag	D2 ag-1	D2 ag-2
COc1ccccc1CNS(=O)(=O)c1c(C(=O)N2CCCCC2)c(C)n(C)c1C	10	-13	30*	0	-4
CCNC(=S)N(CCc1c(C)[nH]c2ccc(C)cc12)Cc1cc(OC)c(OC)c(OC)c1	7	-9	-14	1	-5
O=C(CCC(=O)c1ccc(F)cc1)Nc1cc(Cl)cc(Cl)c1	-16	-24	39*	0	-5
COc1ccccc1N1CCN(CC(O)c2c(C)[nH]c3ccccc23)CC1 (stereo unspecified)	-13	-33	65*	0	-4
Cc1ccc(-c2csc(NC(=O)C[n+]3cc(-c4ccc(C)cc4)n4c3CCC4)n2)cc1	-15	-12	-19	-1	0
C/C(=N\NC(=O)CN(c1ccccc1)S(C)(=O)=O)c1ccccc1O	-20	-17	44*	0	0
CCOc1ccc(CNC(=O)CN2N=C(c3ccccc3)CCC2=O)cc1OC	10	.	.	1	.
COc1ccc(C(=O)N(c2ccc(C)cc2)S(=O)(=O)c2ccc(C)cc2)cc1	.	.	.	-1	.
CC(=O)N1CCN(c2ccc(NCc3ccc(C)cc3)cc2)CC1	-17	30	-5	0	-1
Cc1cc(NC(=O)CN(C)S(=O)(=O)c2ccc3c(c2)CCC(=O)N3)ccc1Br	2	.	.	1	.
Brc1ccccc1-c1nnc(COc2cccc3cccnc23)o1	0	20	38*	1	7
COc1ccc(S(=O)(=O)N(C)C)cc1NC(=O)c1ccc2c(c1)NC(=O)C(C)S2 (stereo unspecified)	-21	-36	77*	-1	-4
CC(=O)c1c(C)[nH]c(C(=O)OCC(=O)Nc2ccccc2Cl)c1C	5	-2	20	1	5
COc1ccccc1N1CCN(S(=O)(=O)c2ccc(-c3ccno3)cc2OC)CC1	2	.	.	0	.
COc1cc(NC(=O)C2CCC(=O)N2S(=O)(=O)c2ccc(C)cc2)cc(OC)c1 (stereo unspecified)	-13	-10	5	0	3
CCn1cc(C(=O)N2CCOCC2)c(=O)c2cc(S(=O)(=O)N(C)C3CCCCC3)ccc21	32*	-2	0	-1	-3
CCNC(=S)N(CCc1c(C)[nH]c2ccc(Cl)cc12)Cc1cccnc1	-4	-10	3	18	3
CN(C)CCCNc1oc(-c2ccccc2Cl)nc1S(=O)(=O)c1ccc(F)cc1	-20	-21	34*	2	-3
CCS(=O)(=O)NC(C)C(c1cccs1)N1CCN(c2ccc(F)cc2)CC1 (stereo unspecified)	-4	-2	40*	2	-1
CCN(CC)CCN1C(=O)C(=O)/C(=C(/O)c2ccc(C)cc2)C1c1ccncc1 (stereo unspecified)	-4	.	9	-2	.
CC(=O)c1ccccc1OCCCCN1CCCCC1	-28	-5	58*	2	-5
CC(C)(C)c1ccc(O)c(N=Cc2cc(Br)ccc2O)c1	3	0	9	0	-1
COCCNC(=O)CCn1c(=O)c2cc(OC)c(OC)cc2n(CC(=O)Nc2ccc(Cl)cc2F)c1=O	-2	.	.	-1	.
COc1cccc(-n2c(SCc3ccccc3C)nc3c([nH]c4ccccc43)c2=O)c1	-4	.	.	1	.
CCOc1ccc(C(=O)O/N=C(\N)c2ccc([N+](=O)[O-])cc2)cc1OCC	2	58*	14	0	?
SMILES	D2 PAM-1	D2 PAM-2	D2 antag	D2 ag-1	D2 ag-2
Clc1ccccc1Cn1nnc2c(N3CCCC3)ncnc21	5	7	7	0	1
Cc1ccc(/C(N)=N/OC(=O)c2ccc3c(c2)OCO3)cc1	0	27	0	0	6
Cn1c(N)c(C(=O)/C=C/c2ccccc2)c(=O)[nH]c1=O	5	-2	54*	1	-1
O=C(c1ccccc1F)N1CCN(S(=O)(=O)c2ccc3c(c2)OCCO3)CC1	-11	0	6	-1	0
CCn1nnnc1-c1ccc(OC)c(S(=O)(=O)Nc2ccc(OC)cc2)c1	-4	7	36*	0	1
Cc1ccc(NC(=O)C2C3C=CC4(O3)C2C(=O)N(CCN2CCOCC2)C4C(=O)NC2CCCCC2)cc1C (stereo unspecified)	1	-5	1	0	-2
CCc1nnc(NC(=O)c2ccc(-c3ccc(Cl)cc3)o2)s1	2	-23	-4	0	0
COC(=O)c1ccc(CN2CCCCC2)cc1	-25	-30	35*	0	-4
Cc1ccc(C(=O)c2c(C)oc3c2C(=O)C(=O)c2ccccc2-3)cc1	1	74*	-36	1	?
Cc1ccc(-c2nnc(-c3ccc4c(c3)OCO4)o2)cc1	17	-10	-12	5	-3
N/C(=N\OC(=O)c1ccccc1[N+](=O)[O-])c1cccnc1	-2	108*	-5	1	?
COc1cccc(NC(=O)Cn2cnc3c(nc4n3CCCCC4)c2=O)c1	1	.	.	1	.
CN(CCCCOc1ccc(F)cc1)Cc1ccccc1	-25	-3	33*	-1	-2
CCOc1ccccc1-n1c(SCC(=O)NC)nnc1-c1ccco1	10	-3	-2	0	0
O=C(NCc1ccccc1)Nc1cccn(Cc2ccccc2Cl)c1=O	-7	-4	33*	-2	-3
Cc1ccc(-n2nnnc2CNC(=O)c2ccccc2)cc1C	2	.	.	2	.
Cc1ccc(N2C(=O)[C@@H]3CSC(c4ccc(Cl)cc4)N3C2=O)cc1 (stereo partly specified)	-19	.	.	0	.
COc1ccc(Cn2c(SCc3ccc(C(=O)NCc4cccs4)cc3)nc3ccncc32)cc1	5	.	.	1	.
CCOC(=O)Nc1ccc2c(c1)Nc1ccccc1S2	4	63*	-7	1	11
O=C(COC(=O)/C=C/c1cccc([N+](=O)[O-])c1)Nc1ccc(Cl)cn1	13	-3	39*	0	-2
O=C1CN(C(=O)COc2ncnc3ccccc23)c2ccccc2N1	3	-16	-10	0	-3
O=C(NC1CCN(Cc2ccccc2)CC1)c1cccc(OC(F)F)c1	-22	-24	81*	0	-3
CCc1cc(C(=O)OC)c(NC(=O)CC2SC(N)=NC2=O)s1 (stereo unspecified)	9	-3	31*	-1	-5
Cc1ccc(CNC(=O)c2cc3c(=O)n(Cc4cccnc4)ccc3nc2C)cc1	5	.	.	0	.
c1ccc(C2C3=C(CCCC3)Nc3ncnn32)cc1 (stereo unspecified)	-2	-4	31*	0	1
c1ccc(CSc2ncn[nH]2)nc1	-4	-5	42*	1	-2
CCCCC(=O)Nc1ncc(S(=O)(=O)c2ccc([N+](=O)[O-])cc2)s1	4	-8	-6	4	?

High-throughput results (PubChem)
